Consider 40 molecules from PubChem BioAssay (NCI).

Compounds without any hit were thinned out: in the full panel of roughly 83,000, 20% have a hit.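 The endpoint reported here, percent growth, reads 100 for growth as untreated, 0 for no net growth and -100 for all cells dead.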 Activity calls are given as the source filed them.

This assay concerns HT29 colon. Nature of the assay: NCI-60 one-dose screen, 48 h (100 = growth as untreated, 0 = no growth, -100 = all killed). The following applies: 10 µM unless noted. The procedure: Growth inhibition of the HT29 human tumor cell line is measured as a screen for anti-cancer activity. Cells are grown in 96 well plates and exposed to the test compound for 48 hours. Compounds are tested at a single concentration, which is 10^-5 M for most compounds. The reported endpoint is percent growth (GI% or GIPRCNT), where numbers from 0 - 100% represent growth inhibition, and numbers from -100% - 0 represent cell death. For example, a value of 40 represents 60% growth inhibition. A value of 0 means no net growth occurred over the course of the experiment. A value of -40 indicates 40% of cells at the beginning of the experiment died by the end of the experiment. A value of -100 means all cells are dead at the end of the experiment.
NCI-60 Human Tumor Cell Lines Screen was performed using the standard one-dose NCI protocol, which is described in more detail at https://dtp.cancer.gov/discovery_development/nci-60/default.htm.
Compounds with GIPRCNT values below 10 were considered active. Activity score was based on GIPRCNT using the following formula: […]
Score is 0 for GIPRCNT values of 100 or above, 50 for GIPRCNT values of 0, and 100 for GIPRCNT values of -100.
On to `Cc1nc2cc(O)c(O)cc2cc1Oc1ccc(NC(=O)Nc2ccc(Cl)c(Cl)c2)cc1`, for which the growth is 48% (inactive). With `O=C1/C=C/[C@@H](O)[C@@H]2C[C@@H](O)C[C@H]2/C=C/CCC[C@H](CCO)O1`, the growth is -2.5% (active). The same measure for `CC1CCN(C(=S)SCC(=O)NC(=O)c2ccccc2)CC1`: 101% (inactive); for `C[C@]1(O)CC(=O)[C@]2(O)C3=C(C=C[C@]2(O)C1)C(=O)c1c(O)cccc1C3=O`: 3.93% (active). The same measure for `CO[C@H]1CC(=O)n2c3ccccc3c3c4c(c5c6ccccc6n1c5c32)C(=O)NC4=O`: 26.3% (inactive); for `NC(=O)c1c(NC(=O)c2cccc(C(F)(F)F)c2)sc2c1CCC(=O)C2`: 3.32% (active); for `Nc1ccc(-c2csc(-n3[nH]c(=O)ccc3=O)n2)cc1`: 94.5% (inactive). The same measure for `O=C1C(Nc2ccccn2)=C(I)C(=O)c2ncccc21`: -14.5% (active); for `Cc1cccc(-c2nc(Nc3ccc4ncsc4c3)c3ccccc3n2)n1`: 43.1% (inactive); for `COc1ccc2cc(-c3ccnc4c(N=Nc5ccc(Cl)cc5)c(N)nn34)ccc2c1`: 103% (inactive). Regarding `O=C1c2ccccc2C(=O)C1c1ccc(Br)cc1`, the growth was 101% (inactive). For `CCOC(=O)c1c(C)c2c(n1Cc1ccccc1)CSCC2=O`, the growth is 7.91% [100 µM] (active).

With `CC[C@]12C=CCN3CC[C@@]4(c5ccc(OC)cc5N(C)[C@H]4[C@@](O)(C(=O)OC)[C@@H]1OC(=O)CCC[P+](c1ccccc1)(c1ccccc1)c1ccccc1)[C@@H]32`, the growth is 2.42% (active).

Consider `N=C(N)c1ccc(-c2ccc(-c3ccccc3)s2)cc1`, for which the growth is -5% (active). In the case of `COc1cccc(-c2cc(-c3cccc(Cl)c3)c(C#N)c(=O)[nH]2)c1`, the growth is 103% (inactive). For `CC1(C)N=C(N)N=C(N)N1c1cccc(CCc2ccccc2)c1`, the growth is 14.3% (inactive). Consider `COc1ccc(/C=C/C(c2cc(OC)c(OC)c(OC)c2)n2cncn2)cc1` (stereo not given), for which the growth was 4.96% (active). For `O=C(/C=C/c1ccccc1)c1ccc(Nc2nc(Nc3ccc(F)cc3)nc(Nc3ccc(Cl)cc3)n2)cc1`, the growth was 83.5% (inactive). The same measure for `CCOC(=O)c1ccccc1-c1c2ccc(=[N+](C)C)cc-2oc2cc(N(C)C)ccc12`: -0.175% (active); for `CCN1C(=O)N(CC)C2Nn3c(s/c(=C\c4ccccc4Br)c3=O)=NC21` (stereo not given): 4.78% (active); for `CS(=O)(=O)Nc1cc(-c2ccc3ncc(C#N)c(Nc4ccc(F)c(Cl)c4)c3c2)cnc1Cl`: 1.84% (active). With `O=C1/C(=C/c2ccccc2F)CN(C(=O)C(Cl)Cl)C/C1=C\c1ccccc1F`, the growth is 3.2% (active). Consider `Cc1nn(-c2ccccc2)c(N)c1N=C1NC(=O)/C(=C/c2ccc(Br)cc2)S1`, for which the growth was 106% (inactive). The same measure for `Nc1[nH]n2cc(-c3ccc(F)cc3)nc2c1N=Nc1ccc(S(N)(=O)=O)cc1`: 83.6% (inactive); for `COc1ccc2c(c1)c(-c1nc(-c3c[nH]c4ncccc34)cs1)cn2CCCN1CCOCC1`: -12.9% (active); for `Cc1cc2c(cc1C)N(C(=O)CCl)CC(=O)N2`: -60% (active).

Turning to `CCN1C(=O)N(CC)C2C1NN=c1s/c(=C\c3ccc(C(F)(F)F)cc3)c(=O)n12` (stereo not given), the growth was 1.55% (active). As to `Cc1ccc2c(-c3nnc(N)s3)cc(=O)oc2c1C`, the growth was 106% (inactive). The same measure for `CN(C)CCCNC(=O)c1cncnc1Nc1ccc(OCc2cccc(F)c2)c(Cl)c1`: -49.7% (active); for `COc1ccc(/C=C/C(=O)c2ccc(NC(=O)CSc3nc4c([nH]3)c(=O)n(C)c(=O)n4C)cc2)cc1OC`: 103% (inactive).

On to `O=C(O)[C@@H](Cc1ccc2ccccc2c1)NC(=O)n1c2ccccc2c2ccccc21`, for which the growth is 4.59% (active). Turning to `CCN(CC)c1ccc(/C=N/NC(=O)Cc2ccc(Nc3ccnc(C(F)(F)F)c3)cc2)c(O)c1`, the growth was 33.1% (inactive). For `CN1CCN(C(=O)[C@@]2(C)CC[C@]3(C)CC[C@]4(C)C(=CC[C@@H]5[C@@]6(C)CCC(=O)NC(C)(C)[C@@H]6CC[C@]54C)[C@@H]3C2)CC1`, the growth was 3.61% (active). The same measure for `CN1CCN(c2ccc3nc4c(nc3c2C(F)(F)F)C(=O)c2ncccc2C4=O)CC1`: -55.5% (active); for `CN(C)c1ccc(-c2nc(-c3ccccc3)c(-c3ccccc3)[nH]2)cc1`: 58.9% (inactive). Regarding `Cc1cc(Nc2ccc(C(=O)N3CCCC3)cc2)nc(NCCCNc2ccnc3cc(Cl)ccc23)n1`, the growth is 68.9% (inactive). For the molecule `O=C(NCc1cccc(CNC(=O)Nc2nc3ccccc3[nH]2)c1)Nc1nc2ccccc2[nH]1`, the growth is -45.7% (active).

Turning to `CC1=C2[C@@H](CC1)[C@]1(C)O[C@@](c3ccccc3)(C[C@H]1OC(=O)CO)[C@H]2OC(=O)/C=C/c1ccccc1`, the growth was 87.2% (inactive). Regarding `COC(=O)/C=C1/SC(=Nc2ccc([N+](=O)[O-])cc2)N(CCc2c[nH]c3ccc(O)cc23)C1=O`, the growth was 42.6% (inactive).

For the molecule `COc1ccc(C(=O)Cn2c(C(=O)c3ccc(OC)cc3)nc3ccccc32)cc1`, the growth is 14.9% (inactive).
